Screening results from PubChem BioAssay.
Shown are actives, neighbours in structure and some others; about 8% of the full set was active somewhere.
VP16 counter: Gal4-VP16 reporter inhibition counter-screen; Drosophila S2 Gal4-VP16 UAS-luciferase, luminescence, 20 h; Potency, µM (highest dose often 53.6 µM), without a hit: at the top dose activity, negative = inhibition, actives largely listed as inhibitors; hit rate 3.5% among 310,000;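 also: Gal4-VP16 expression switched on by copper sulfate through the metallothionein promoter; potency is read from the fitted curve at half-maximal effect; nearly all actives have a fitted effect of over 50% in size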
ELG1 repair inh: blocks ELG1-dependent DNA repair in HEK293T cells | AID 504467 | hit rate 2.3% among 330,000 | Potency, µM (highest dose often 46.1 µM), inactives show top-dose activity change, negative = inhibition, usual class: inhibitors | HEK293T ELG1-luciferase reporter, luminescence, 16 h; DNA damage induced by 5-fluorouridine; also: potency is read from the fitted curve at half-maximal effect; nearly all actives have a fitted effect of over 55% in size
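5-Fluorouridine DNA damage + compound/DMSO, 2,000 cells/well, 16 h, 37 °C/5% CO2. ONE-Glo, 30 min RT, luminescence. Readout = decrease in reporter signal.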
RORgamma inh: blocks mouse ROR gamma transcriptional activity; P51450; hit rate 5.4% among 310,000; Drosophila S2 Gal4-RORgamma UAS-luciferase reporter, 20 h; AID 2551; Potency, µM (highest dose often 53.6 µM), for inactives: at the highest dose activity change, negative = inhibition, usual class: inhibitors; also: potency is read from the fitted curve at half-maximal effect; nearly all actives have a fitted effect of over 60% in size
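Luciferase reporter read in Schneider cells carrying Gal4-RORγ (mouse) and UAS-Photinus luciferase; cells given compound 1 h before 700 uM copper sulfate induction, then incubated 20 h at ambient temperature.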
FBPA coupling cs: counter-screen for Giardia aldolase inhibitors: coupling enzyme system; activity change, negative = inhibition, % at 58.2 µM, hits read low; AID 2472; hit rate 0.67% among 290,000; coupling enzyme system counterscreen, AmpLite Red fluorescence; in the data active = activity change below about -30%
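Counterscreen of the coupled detection system alone, without aldolase: glyceraldehyde-3-phosphate coupling enzymes plus AmpLite Red readout. Compounds at 57.5 uM final, 10 min RT preincubation, 20 min RT reaction, fluorescence 525/598 nm.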
TSHR antagonist: antagonists of human thyroid stimulating hormone receptor. AID 504810. activity change, negative = inhibition, % at 11.5 µM. hit rate 0.2% among 330,000. P16473. TSHR-expressing cells, TSH-stimulated cAMP HTRF, 2 h; hits give low values;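 active = activity change below a set negative limit, meaning inhibition stronger than a set level, cut at about -70% in these data; inconclusive = activity change between two set negative limits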
Target sequence (P16473 whole entry, looked up): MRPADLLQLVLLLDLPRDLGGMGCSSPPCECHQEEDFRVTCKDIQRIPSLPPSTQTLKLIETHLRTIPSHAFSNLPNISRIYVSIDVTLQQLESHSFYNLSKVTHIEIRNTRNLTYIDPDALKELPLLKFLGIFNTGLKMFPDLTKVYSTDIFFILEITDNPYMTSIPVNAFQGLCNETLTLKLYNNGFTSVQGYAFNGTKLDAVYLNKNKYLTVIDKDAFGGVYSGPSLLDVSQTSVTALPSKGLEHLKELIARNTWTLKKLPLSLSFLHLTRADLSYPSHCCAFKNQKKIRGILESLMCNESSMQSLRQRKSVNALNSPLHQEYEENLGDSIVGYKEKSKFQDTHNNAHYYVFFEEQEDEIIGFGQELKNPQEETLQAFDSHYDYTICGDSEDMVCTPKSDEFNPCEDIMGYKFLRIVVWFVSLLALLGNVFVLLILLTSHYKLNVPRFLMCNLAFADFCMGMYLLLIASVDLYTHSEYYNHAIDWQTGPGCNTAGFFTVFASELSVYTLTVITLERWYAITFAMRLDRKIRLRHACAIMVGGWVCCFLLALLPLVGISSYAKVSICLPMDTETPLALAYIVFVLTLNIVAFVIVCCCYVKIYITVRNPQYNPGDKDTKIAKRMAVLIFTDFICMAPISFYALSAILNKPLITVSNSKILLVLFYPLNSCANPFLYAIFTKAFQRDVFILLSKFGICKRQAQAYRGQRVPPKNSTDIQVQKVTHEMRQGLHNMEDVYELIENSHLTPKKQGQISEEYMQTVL
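Inhibition of cAMP made by TSHR-expressing cells under TSH stimulation (4nM final, EC80; 2 h, 37 deg C) is quantified with a one-step lysis HTRF kit, anti-cAMP cryptate versus cAMP-d2.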
Active calls of the source: *; ? = inconclusive; . = no result shown; [ ] = another dose, or the depositor's remark. Unless noted, calls follow the shape of the dose curve; as a rule, active = well fitted curve in the direction sought with a large enough effect; inconclusive = small, poorly fitted or top-dose-only effect, or another doubt; inactive = no such curve, though single readings can be large; an effect the other way counts as inactive or inconclusive. % is scaled to controls: 0 for no effect and ±100 for the full control effect.

SMILES | VP16 counter | ELG1 repair inh | RORgamma inh | FBPA coupling cs | TSHR antagonist
Cc1ccc(NC(=O)C2C3C=CC4(O3)C2C(=O)N(CCCN2CCCC(C)C2)C4C(=O)NC2CCCCC2)cc1 (stereo unspecified) | 0.5% | 0.6% | -28.8% | -2.3 | -8.7
COc1ccc(/C=C2\Sc3ccc(C(=O)NCc4cccnc4)cc3N(C)C2=O)cc1OC | -11.6%[10 µM] | 18.3µM* | 33.1% | -0.2 | -18.4
CC(C)=CCC1=C(OCC(=O)O)C(=O)c2ccccc2C1=O | 2.24µM* | -26.4% | ? | -45.3* | 30.8
c1nc(N2CCOCC2)c2cc(-c3ccoc3)ccc2n1 | -5.4% | . | -10.6% | 0.7 | .
CC1CCN(C(=S)NC(=O)c2cccc([N+](=O)[O-])c2)CC1 | 0.631µM* | -1.6% | 0.708µM* | . | -3.9
Cc1ccc(NC(=S)N(CCN2CCOCC2)Cc2ccccc2F)cc1Cl | ? | ? | 10µM* | 0.0 | 0.4
O=C(CSc1n[nH]c(-c2ccccn2)n1)Nc1cccc(Cl)c1 | 2.82µM* | 25.9µM* | 1.78µM* | . | -11.5
COc1ccc(-n2c(C)cc(C(=O)COC(=O)Cc3n[nH]c(=O)c4ccccc34)c2C)cc1 | ? | ? | -8.5% | -0.1 | -14.3
COc1cccc(NC(=O)COC(=O)c2ccc(C)c(S(=O)(=O)N3CCCCC3)c2)c1 | . | ? | . | . | -10.9
COc1cc(C#Cc2c(-c3cncn3C)n(C)c3ccc(-c4ccc(OC)c(OC)c4)cc23)cc(OC)c1 | . | 7.3µM* | . | . | -12.4
COc1cccc(-c2cccc(NC(=O)C3CCN(Cc4ccon4)CC3)c2)c1 | -4.1% | -1.6% | 0.2% | . | -16.1
Cc1oc(C(=O)O)cc1COc1ccc2c3c(c(=O)oc2c1C)CCC3 | 0.4% | ? | -12.9% | 12.1 | -10.4
COc1cc(C(=O)Nc2nc(-c3cc(C)ccc3C)c(C)s2)ccc1OCC(=O)Nc1ccc(F)cc1 | 4.1% | -17.7% | 22.3% | -1.1 | -7.6
Cn1c(=O)c(-c2cccc(F)c2)nc2cncnc21 | -1.5% | . | -28.1% | 1.6 | .
Cc1ccc(C(=O)NC2CCCCCCC2)c(Cl)c1 | 8.91µM* | ? | 7.08µM* | 2.5 | -4.0
COC(=O)[C@@]12CCCN1[C@H](c1ccc(-c3ccc(C(C)=O)cc3)c(OC)c1)[C@H]1C(=O)N(C)C(=O)[C@H]12 | . | -23.2% | . | . | -7.5
CC(=O)N1N=C(c2ccco2)CC1c1ccco1 (stereo unspecified) | 0.9% | 6.8% | ? | 5.9 | 4.2
Cc1cc2c(NC(=O)Nc3ccccc3)cccc2nn1 | -5.5% | ? | -4.8% | -41.7* | -3.8
COc1ccc2[nH]cc(CCNC(=O)Cc3ccc(Cl)cc3)c2c1 | -15.1% | ? | 23.1% | 0.9 | 5.2
OC1CCN(C(=S)Nc2ccc(Nc3ccccc3)cc2)CC1 | 0.0%[10 µM] | ? | -30.0% | 0.4 | 4.6
COc1cccc(NC(=O)CSc2ccc(-c3sc(C)nc3C)nn2)c1 | 6.7% | 20.6µM* | 21.2% | -4.3 | 1.0
NS(=O)(=O)c1ccc(N/N=C/c2ccc(O)c(O)c2O)c([N+](=O)[O-])c1 | -2.2% | 0.3% | -6.8% | -46.3* | 1.2
CCCC(=O)NC(c1ccccc1)c1ccc2cccnc2c1O (stereo unspecified) | ? | ? | ? | -1.5 | -5.0
COc1ccc(C(=O)N2N=C(c3ccccc3)CC2(O)C(F)(F)F)cc1 (stereo unspecified) | 7.1%[10 µM] | ? | 15.8µM* | 0.4 | 2.1
C/C(=N\NC(=S)NC(C)C)c1ccc(Cl)s1 | ? | -2.4% | 1.12µM* | 1.7 | 34.5
SMILES | VP16 counter | ELG1 repair inh | RORgamma inh | FBPA coupling cs | TSHR antagonist
CC(=O)Nc1ccc(S(=O)(=O)Oc2cccc(N3C(=O)C4CC=CCC4C3=O)c2)cc1 (stereo unspecified) | 4.8% | 23.1µM* | 15.3% | 2.0 | -1.0
CCCN(CCC)Cc1c(C(=O)N/N=C/c2cccs2)nnn1-c1nonc1N | ? | 7.1% | 12.6µM* | -6.3 | -21.1
Cc1ccc(N2CCN(S(=O)(=O)c3c(C)noc3C)CC2C)cc1 (stereo unspecified) | 0.4% | 0.8% | 0.5% | -0.7 | -10.3
Cc1c(NC(=S)NC(=O)C(C)(C)C)cccc1[N+](=O)[O-] | 20µM* | 19.0% | 14.1µM* | 2.3 | 8.3
C=C(c1ccc(OC)cc1)c1ccc(OC)cc1 | 7.6% | 8.1% | 38.6% | 0.8 | 7.8
CCCN1CCC(=O)N(CCSc2ccc(Br)cc2)CC1 | 28.2% | . | 16.5% | 0.2 | .
Cc1[nH][nH]c(=O)c1C(c1ccc(-c2ccc(C(=O)O)cc2)o1)c1c(C)[nH][nH]c1=O | -6.2% | -18.0% | 0.9% | -62.7* | -17.8
CO[C@H]1COC(=O)[C@@H](C)COC(=O)[C@@H](OCc2ccccc2)/C=C\[C@@H]1C | 22.3%[10 µM] | . | -17.0%[10 µM] | -0.6 | .
C=CCOC[C@@H]1CN2[C@H](c3ccc(Br)cc3)[C@@H](C)CC[C@H]2C(=O)O1 | 2.8% | . | 16.6% | 0.5 | .
Cc1cc(C(=O)N=Nc2c(O)n(C(C)C)c3ccccc23)n[nH]1 | ? | -24.1% | 11.2µM* | -3.4 | 5.5
O=C1C2C3C=CC(CNS(=O)(=O)c4ccccc4)(O3)C2C(=O)N1c1ccc(Cl)cc1 (stereo unspecified) | ? | 0.8% | -106.0% | 3.5 | 7.9
Nc1c(-c2ccccc2)cnc2cc(-c3ccccc3)nn12 | ? | ? | 2.82µM* | -0.4 | -14.6
O=c1c2ccccc2ncn1-c1ccc(Cl)cc1[N+](=O)[O-] | 2.8% | 13.0% | 22.0% | -1.6 | 1.4
CCn1nc(C)c(/C=N/NC(=O)c2ccoc2C)c1C | -22.1% | ? | ? | . | 13.6
CC(C)[C@H](NC(=O)[C@@H]1CSC2c3ccccc3C(=O)N21)C(=O)N1CCCCC1 (stereo partly specified) | -2.7% | 1.9% | -2.2% | . | -12.4
COc1ccccc1CCN1CCCC(CN(C)C(=O)CCC(N)=O)C1 (stereo unspecified) | -1.1% | 11.3% | 5.2% | 0.2 | 15.7
COc1ccc(/C(C)=N/NC(=O)CNC(=O)/C=C\c2ccccc2)c(OC)c1 | 2.7% | 16.1% | 17.4% | 0.5 | 2.9
COc1ccccc1CNc1cc(-c2cccc(C#N)c2)ncn1 | 8.2% | . | 1.1% | -0.6 | .
CCCCCCn1c(SCC(=O)Nc2cc(C)on2)nc2ccccc2c1=O | 7.6%[0.365 µM] | 27.7% | 3.98µM* | 0.1 | 2.9
COc1ccc2[nH]c(C)c(CCNC(=S)Nc3cc(C)cc(C)c3)c2c1 | 11.2µM* | -11.9% | 2.24µM* | -1.0 | 0.2
